# According to PubChem BioAssay:
# Where “and” joins values, the source holds several entries; their conditions need not be identical. Identical values can stand only once. Calls of active or inactive are those of the source.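 The calls were made as follows, unless noted: active = compounds whose cell count with miR-34 switched on is under 0.7 times the count with it off; inactive = the rest.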
# Legend:
# [1] = hESC survival regulators, cell-based (AID 493140; call rule not given here;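 also: cells exposed to compounds for four days before counting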); conditions: human embryonic stem cell survival screen; stronger effect = higher value
# [2] = liver-stage malaria parasite growth inhibition, primary screen, cell-based, HepG2, luciferase luminescence, HepG2 viability (AID 624349; in the data active = parasite load remaining mostly below about 12%, no sharp cut-off; inactive = mostly above about 10%;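 also: 100% = mean of DMSO negative control wells on the same plate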); conditions: P. berghei liver stage in HepG2, luciferase luminescence, concentration not given here; parasite load remaining: stronger effect = lower value; viability: measured here: HepG2 viability without parasites
# [3] = sensitizers of A549 cells to miR-34 induction, primary screen, imaging, A549 dox-inducible miR-34, nuclei and caspase counts (AID 1347080); conditions: A549 miR-34 inducible, Hoechst nuclei count, 48 h
# [4] = survival rescue of mitochondrial mutant cells in low glucose, primary screen, MELAS cybrids, Rieske KO mouse fibroblasts, CellTiter-Glo (AID 1508586;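 active = mean z-score across replicates of 1.96 or higher in either the MELAS or the Rieske mutant cell line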;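 also: z relative to plate mean and SD of compound and empty wells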)
# [5] = stronger effect = lower value, cell number ratio, induced over uninduced
# [6] = measured here: relative caspase fold change +Dox/-Dox
# [7] = measured here: total cells with miR-34 induction, stronger effect = lower value
# [8] = measured here: total cells without miR-34 induction
# [9] = MELAS cybrid survival, CellTiter-Glo 48 h, stronger effect = higher value
# [10] = Rieske KO mouse fibroblast survival, CellTiter-Glo 72 h
SMILES,survival [1],parasite load remaining [2],viability [2],"fold change [3, 5]","fold change [3, 6]","cell count [3, 7]","cell count [3, 8]","z-score [4, 9]","z-score [4, 10]"
CCC(=O)OCC(=O)C1(OC(=O)CC)[C@H](C)C[C@H]2[C@H]3[C@H]([C@@H](O)C[C@@]21C)[C@@]1(C)C=CC(=O)C=C1C[C@H]3Cl (some centres undefined),4.33 (inactive),104% (inactive),97.3%,0.785 (inactive),1.32,6260,7980,0.535 (inactive),0.903
C/C(=C(/CCO)SSCC1CCCO1)N(C=O)Cc1cnc(C)nc1N (centres undefined),5.83 (inactive),105% (inactive),73.2%,0.933 (inactive),0.561,9240,9910,0.79 (inactive),0.563
CN[C@H]1[C@@H](O)[C@H](O[C@H]2[C@@H](O)[C@@H](OC3OC(CN)=CCC3N)[C@H](N)C[C@@H]2N)OC[C@@]1(C)O (some centres undefined),–,95.5% (inactive),113%,0.885 (inactive),1.15,9450,10700,0.354 (inactive),0.0602
CNC(=O)c1c(I)c(C(=O)NCC(=O)Nc2c(I)c(C(=O)O)c(I)c(C(=O)NCCO)c2I)c(I)c(N(C)C(C)=O)c1I,10.4 (inactive),91.6% (inactive),71.7%,0.94 (inactive),0.7,9020,9600,-0.247 (inactive),0.501
CC(=O)N[C@@H](CC(=O)N[C@H](CCC(=O)O)C(=O)O)C(=O)O,–,91.6% (inactive),69.1%,0.929 (inactive),1.02,9500,10200,0.603 (inactive),0.146
CC(C)(C)CC(C)(C)c1ccc(OCOCCOCCO)c(Cc2cc(C(C)(C)CC(C)(C)C)cc(Cc3cc(C(C)(C)CC(C)(C)C)ccc3OCOCCOCCO)c2OCOCCOCCO)c1,1.75 (inactive),112% (inactive),98.8%,0.877 (inactive),1.23,7920,9040,-2.08 (inactive),-1.21
C=CCN1CCCC1CNC(=O)c1cc2[nH]nnc2cc1OC (centres undefined),–,92.8% (inactive),100%,0.836 (inactive) and 0.882 (inactive),1.28 and 0.705,8730 and 8290,10400 and 9410,-0.272 (inactive) and -0.0484 (inactive),-0.199 and -0.148
OCCN1CCN(CC/C=C2/c3ccccc3Sc3ccc(Cl)cc32)CC1,0.583 (inactive),65.1% (inactive),62.7%,0.885 (inactive),0.539,7300,8250,0.382 (inactive),-0.231
CN/C(=C/[N+](=O)[O-])NCCSCc1csc(CN(C)C)n1,–,74.7% (inactive),97.8%,0.889 (inactive),0.967,9080,10200,0.561 (inactive),-0.45
CC1(C)S[C@@H]2[C@H](NC(=O)C(C(=O)O)c3ccsc3)C(=O)N2[C@H]1C(=O)O (some centres undefined),–,73.9% (inactive),69.2%,0.946 (inactive),0.678,9480,10000,0.609 (inactive),0.365
CNCC(O)c1ccc(OC(=O)C(C)(C)C)c(OC(=O)C(C)(C)C)c1 (centres undefined),4.83 (inactive),97.5% (inactive) and 55.6% (inactive),100% and 75.1%,0.893 (inactive),0.873,8640,9680,-1.22 (inactive),-0.55
CC(=O)Nc1c(I)c(C(=O)N[C@H]2C(O)O[C@H](CO)[C@@H](O)[C@@H]2O)c(I)c(N(C)C(C)=O)c1I (some centres undefined),–,113% (inactive),109%,0.901 (inactive),1.22,9390,10400,0.559 (inactive),0.37
NC[C@H]1O[C@H](OC2[C@@H](N)C[C@@H](N)[C@H](O)[C@H]2O[C@@H]2O[C@H](CO)[C@@H](O)[C@H]2O)[C@H](N)[C@@H](O)[C@@H]1O (some centres undefined),–,77.5% (inactive),92.8%,1.02 (inactive),0.629,9070,8900,-0.509 (inactive),0.171
NC[C@@H]1O[C@H](O[C@H]2[C@@H](O)[C@H](O[C@@H]3[C@@H](O)[C@H](N)C[C@H](N)[C@H]3OC3O[C@H](CO)[C@@H](O)[C@H](O)[C@H]3N)O[C@@H]2CO)[C@H](N)[C@@H](O)[C@@H]1O (some centres undefined),–,69.5% (inactive),103%,0.833 (inactive),1.19,8720,10500,0.673 (inactive),-0.125
CC[C@@]1([C@@H]2O[C@@H]([C@H]3O[C@@](O)(CO)[C@H](C)C[C@@H]3C)C[C@@H]2C)CC[C@H]([C@]2(C)CC[C@]3(C[C@H](O)[C@@H](C)[C@@H]([C@@H](C)[C@@H](OC)[C@H](C)C(=O)O)O3)O2)O1 (stereo in doubt),–,-0.09% (active),93.8%,0.901 (inactive),1.01,2780,3090,-2.78 (inactive),-1.77
CCCC(=O)Nc1ncnc2c1ncn2[C@@H]1O[C@@H]2OP(=O)(O)OC[C@H]2[C@H]1OC(=O)CCC,–,71.6% (inactive),101%,0.912 (inactive),1.18,9650,10600,0.66 (inactive),0.0496
